Here are results for 20 compounds from PubChem BioAssay (NCI).

Compounds without any hit were thinned out: in the full panel of roughly 79,000, 15% have a hit. A number with no mark means an inactive call. The source made the active and inactive calls. No stated cut-off is given here; in the data, active means growth inhibition above about 70%; inactive means the rest.

Test [1] is described as follows: NCI Yeast Anticancer Drug Screen. Data for the rad50 strain (AID 155).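 Further: 0% = growth of vehicle-only cultures of the same strain.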 The note with it: S. cerevisiae rad50 strain growth inhibition; at 50.0 µM; active compounds read high. The method, boiled down:
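Compounds were tested on a yeast strain with an engineered DNA damage repair alteration; the reported value is growth inhibition normalised to vehicle treatment.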

The nature of test [2]: NCI Yeast Anticancer Drug Screen. Data for the mec2-1 strain (AID 157). Particulars: S. cerevisiae mec2-1 strain, at 50.0 µM, active compounds read high. The method, boiled down:
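Cells of the genetically defined mec2-1 yeast strain are incubated with test compound. Inhibition of growth is calculated against vehicle-treated controls.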

Test [3] is described as follows: NCI Yeast Anticancer Drug Screen. Data for the sgs1 mgt1 strain (AID 161).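 Further: 0% = growth of cultures given vehicle only.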 Particulars: S. cerevisiae sgs1 mgt1 strain, at 50.0 µM, active compounds read high. The method, boiled down: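 Read-out: growth inhibition vs vehicle controls. Cells: mutant yeast strain deficient in DNA damage repair.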
Test [4] in a line: NCI Yeast Anticancer Drug Screen. Data for the cln2 rad14 strain (AID 165).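 Further: 0% = growth equal to vehicle treated cultures.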 Particulars: S. cerevisiae cln2 rad14 strain, at 50.0 µM, active compounds read high. The method, boiled down: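 The screen exposed genetically defined yeast (cln2 rad14) to test compounds and scored growth inhibition relative to vehicle-treated controls.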
A short description of test [5]: NCI Yeast Anticancer Drug Screen. Data for the bub3 strain (AID 167). Particulars: S. cerevisiae bub3 mutant strain, at 50.0 µM, active compounds read high. The method, boiled down: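 Growth of a checkpoint-deficient yeast mutant is measured after compound exposure. Values represent inhibition relative to vehicle.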
Test [6] in a line: NCI Yeast Anticancer Drug Screen. Data for the mlh1 rad18 strain (AID 175). Particulars: S. cerevisiae mlh1 rad18 strain growth inhibition; at 50.0 µM; active compounds read high. The method, boiled down: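 Compound-treated yeast growth, normalised to vehicle controls. Strain bears defined DNA repair mutations.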

Turning to `Oc1ccc2cccc(O)c2c1`, the growth inhibition in test [1] is -17.6%; in test [2], -33.6%; in test [3], 37.5%; in test [4], 19.9%; in test [5], 12%; in test [6], 3.9%.
In the case of `COC(=O)Nc1nc2c(OC)c(OC)c(OC)cc2[nH]1`, the growth inhibition is -5.15% in test [1]; -6.75% in test [2]; -3.95% in test [3]; -17.9% in test [4]; -18.6% in test [5]; -17.1% in test [6].
For the compound `Cn1c(=O)c2c(nc(C(=N)SCC(=O)O)n2C)n(C)c1=O`, the growth inhibition in test [1] was 3.1%; in test [2], 16.4%; in test [3], 15.8%; in test [4], 55%; in test [5], -44.8%; in test [6], 3.8%.
As to `CC1Cc2cc(O)ccc2C2[C@@H]1C1CC[C@H](O)[C@@]1(C)C[C@@H]2O[N+](=O)[O-]` (stereo not given in full), the growth inhibition in test [1] was 18.5%; in test [2] it was 19.7%; in test [3], 55.8%; in test [4], 47.3%; in test [5], 60.9%; in test [6], 83% (active).
As for `Cc1cccc(N=Nc2ccc(O)c(CN(C)C)c2)c1`, the growth inhibition is -17% in test [1]; 8.9% in test [2]; -0.35% in test [3]; -5.5% in test [4]; 29.1% in test [5]; 20.2% in test [6].
For `COC(=O)CC(c1ccc(OC)cc1)C(CC(=O)OC)c1ccc(OC)cc1` (stereo not given), the growth inhibition is -19.2% in test [1]; -29.8% in test [2]; 13.9% in test [3]; 15.8% in test [4]; 25.9% in test [5]; -20.1% in test [6].
As to `O=c1n(CCCN2CCN(c3cccc(Cl)c3)CC2)nc2ccccn12`, the growth inhibition in test [1] was 45.9%; in test [2], 11.4%; in test [3], 21.9%; in test [4], 19.8%; in test [5], -1.4%; in test [6], 8.35%.
For the compound `COC(=O)C1=CC(O)CCC1c1ccc(OC)cc1` (stereo not given), the growth inhibition in test [1] was -6.2%; in test [2], -10.7%; in test [3], -13.2%; in test [4], -5.8%; in test [5] it was -5.45%; in test [6], -19.2%.
With `CC[C@]12CCCN3CCc4c(n(c5ccccc45)C(=O)C1)[C@@H]32`, the growth inhibition is -25.9% in test [1]; -23.2% in test [2]; -49.1% in test [3]; 29.4% in test [4]; -25.6% in test [5]; 31.1% in test [6].
`FC(F)(F)c1cc(Br)c2ccc3ncccc3c2n1`: the growth inhibition is 6.5% in test [1]; 8.3% in test [2]; -1.05% in test [3]; -5.2% in test [4]; 6.8% in test [5]; 3.1% in test [6].
Regarding `COC1/C=C\OC2(C)Oc3c(C)c(O)c4c(O)c(c5sc(N)nc5c4c3C2=O)NC(=O)/C(C)=C\C=C\C(C)C(O)C(C)C(O)C(C)C(OC(C)=O)C1C` (stereo not given), the growth inhibition in test [1] is -2.25%; in test [2] it was 16.6%; in test [3] it was 4.75%; in test [4], 14.8%; in test [5], 22.1%; in test [6], 10.8%.
For the compound `CC(=O)c1c(-c2ccc(Cl)cc2)c(-c2ccc(Cl)cc2)nn(CCN)c1=O`, the growth inhibition in test [1] was 38.1%; in test [2] it was 15.2%; in test [3], 29.2%; in test [4] it was 24.6%; in test [5], 42.7%; in test [6] it was 93% (active).
Take `c1ccc(CCCCc2ccccn2)cc1`: the growth inhibition in test [1] is 32%; in test [2], -13.1%; in test [3], 31.6%; in test [4] it was 0.2%; in test [5], 27.4%; in test [6], 25%.
With `CCOC(=O)C(C)(C)Oc1ccc(N=[N+]=[N-])cc1`, the growth inhibition in test [1] is 13.1%; in test [2], 9.15%; in test [3], 41.5%; in test [4] it was 4.35%; in test [5] it was 5.8%; in test [6] it was 19.6%.
With `Nc1cccc(/C=C/c2ccc([N+](=O)[O-])cc2)c1`, the growth inhibition was -2.3% in test [1]; 24.6% in test [2]; 54.7% in test [3]; -12.4% in test [4]; 30% in test [5]; 39.5% in test [6].
As for `Nc1cccc(C(F)(F)F)c1[N+](=O)[O-]`, the growth inhibition was -8.25% in test [1]; -28% in test [2]; -22.4% in test [3]; -23.4% in test [4]; -25.9% in test [5]; 18.1% in test [6].
As to `N#CC1=C(N)C(c2ccccc2)(c2ccccc2)CC1`, the growth inhibition in test [1] is 30.4%; in test [2] it was 29.6%; in test [3], 8.15%; in test [4], -0.45%; in test [5], 0.4%; in test [6] it was 35.7%.
On to `CCCCCC/C(=C\c1ccc(O)cc1)C(=O)O`, for which the growth inhibition in test [1] was 17.6%; in test [2] it was 36.1%; in test [3], 32.8%; in test [4] it was 47.9%; in test [5] it was 39.6%; in test [6], 41.8%.
As for `Cc1ccc(C)c(NCc2ccccc2)c1`, the growth inhibition in test [1] is 41.6%; in test [2], 20.1%; in test [3] it was 8.85%; in test [4] it was -16.9%; in test [5], 36.9%; in test [6], 24.3%.
For `COC(=O)c1ccncc1`, the growth inhibition in test [1] is -2.6%; in test [2] it was 2.95%; in test [3], -2.8%; in test [4] it was -35.8%; in test [5], 10.4%; in test [6], -0.45%.
